Data on 36 compounds can be found in PubChem BioAssay (NCI).

The panel holds about 79,000 compounds, 15% with a hit somewhere; the sample as a whole holds those more often. Unmarked numbers belong to inactive results. Activity calls are given as the source filed them. Rule as the data show it: active = growth inhibition above about 70%; inactive = the rest.

Experiment [1] in a line: NCI Yeast Anticancer Drug Screen. Data for the rad50 strain (AID 155).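 Also: 0% = growth of vehicle-only cultures of the same strain.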 The settings on record: S. cerevisiae rad50 strain growth inhibition; at 50.0 µM; active compounds read high. Summed up:
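Growth of the mutant yeast was measured after compound exposure and referenced to vehicle-treated cultures.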

Experiment [2] is described as follows: NCI Yeast Anticancer Drug Screen. Data for the mec2-1 strain (AID 157). The settings on record: S. cerevisiae mec2-1 strain, at 50.0 µM, active compounds read high. Summed up: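 Using mec2-1 yeast: add compound, measure growth, express inhibition versus vehicle-treated cultures.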
The nature of experiment [3]: NCI Yeast Anticancer Drug Screen. Data for the sgs1 mgt1 strain (AID 161).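 Also: 0% = growth of cultures given vehicle only.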 The settings on record: S. cerevisiae sgs1 mgt1 strain, at 50.0 µM, active compounds read high. Summed up: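 This yeast growth screen uses a strain with defined DNA-repair lesions; compound-treated growth is compared with vehicle-treated growth.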
Experiment [4] in a line: NCI Yeast Anticancer Drug Screen. Data for the cln2 rad14 strain (AID 165).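 Also: 0% = growth equal to vehicle treated cultures.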 The settings on record: S. cerevisiae cln2 rad14 strain, at 50.0 µM, active compounds read high. In outline:
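Yeast strain cln2 rad14, bearing defects in cell cycle control and DNA repair, serves as the test system; values reflect growth inhibition compared with vehicle.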

Experiment [5] is described as follows: NCI Yeast Anticancer Drug Screen. Data for the bub3 strain (AID 167). The settings on record: S. cerevisiae bub3 mutant strain, at 50.0 µM, active compounds read high. Summed up: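 Whole-cell yeast assay. The mutant strain was incubated with compounds, and growth inhibition was determined by comparison with vehicle-treated cells.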
A short description of experiment [6]: NCI Yeast Anticancer Drug Screen. Data for the mlh1 rad18 strain (AID 175). The settings on record: S. cerevisiae mlh1 rad18 strain growth inhibition; at 50.0 µM; active compounds read high. In outline: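 Steps: expose repair-defective yeast to compound; measure growth; express inhibition against vehicle-treated controls.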

As to `O=C(O)c1[nH]c2ccccc2c(=O)c1-c1ccccc1`, the growth inhibition is 11.7% in experiment [1]; -31.5% in experiment [2]; 0.95% in experiment [3]; -14.3% in experiment [4]; 1.05% in experiment [5]; -19.4% in experiment [6].
For `CCOC(=O)c1c[nH]c2cc(Cl)ccc2c1=O`, the growth inhibition in experiment [1] is 3.85%; in experiment [2], 30.5%; in experiment [3], 9.65%; in experiment [4], 7.9%; in experiment [5], 15.3%; in experiment [6], -12.9%.
For the compound `O=C(OC1CC2CCC1C2)c1cc([N+](=O)[O-])cc([N+](=O)[O-])c1` (stereo unspecified), the growth inhibition was 8.55% in experiment [1]; -1.4% in experiment [2]; -9% in experiment [3]; -20.4% in experiment [4]; -3.7% in experiment [5]; -3% in experiment [6].
For `COc1ccc2c(ccc3[nH]c4c(C)cnc(NCCCN(C)C)c4c32)c1`, the growth inhibition is -16.6% in experiment [1]; -7.6% in experiment [2]; -2.7% in experiment [3]; -3.55% in experiment [4]; 4.05% in experiment [5]; -7.85% in experiment [6].
On to `CC(=O)Nc1c([N+](=O)[O-])cc(C2CCCCC2)cc1[N+](=O)[O-]`, for which the growth inhibition in experiment [1] is -8.05%; in experiment [2], -7.25%; in experiment [3], 4.25%; in experiment [4], -34.5%; in experiment [5], 23.2%; in experiment [6], -9.85%.
Regarding `CCCN=C(C(C)=O)N(C)C`, the growth inhibition was -1.7% in experiment [1]; 1.3% in experiment [2]; -14.9% in experiment [3]; 6.55% in experiment [4]; 24.2% in experiment [5]; 2.85% in experiment [6].
For `O=C(NC12CC3CC(CC(C3)C1)C2)C(=O)c1c[nH]c2ccccc12`, the growth inhibition in experiment [1] is 8.5%; in experiment [2], 14.2%; in experiment [3] it was 8.1%; in experiment [4], 24.6%; in experiment [5], 23.6%; in experiment [6], 11.4%.
With `COc1ccc(NC(=O)CSc2nnc(Cc3ccccc3)o2)cc1`, the growth inhibition in experiment [1] was -49.5%; in experiment [2] it was -37.4%; in experiment [3], -43.6%; in experiment [4], -21.1%; in experiment [5], -54%; in experiment [6], -57.6%.
Regarding `CCCCCCCCCCCCCCCCS(=O)(=O)N/N=C(/c1ccc(Cl)cc1)N1CCCCC1`, the growth inhibition in experiment [1] is -18.2%; in experiment [2], -32.1%; in experiment [3], 3.25%; in experiment [4], 21.2%; in experiment [5] it was -10.2%; in experiment [6], -4.85%.
Regarding `Cc1nc(-c2cccnc2)sc1C(=O)/C=C/c1ccc(Cl)cc1Cl`, the growth inhibition is 12.8% in experiment [1]; -2.05% in experiment [2]; 3.85% in experiment [3]; 8.55% in experiment [4]; 3.7% in experiment [5]; 8.95% in experiment [6].
Consider `Clc1ccc(N=Nc2ccccc2)cc1`, for which the growth inhibition in experiment [1] was -2.45%; in experiment [2], 12.3%; in experiment [3], 4.4%; in experiment [4], -14.7%; in experiment [5], 1.7%; in experiment [6], 5.25%.
Consider `C[n+]1cccc2cccc(N)c21`, for which the growth inhibition in experiment [1] was 22.1%; in experiment [2], 0.1%; in experiment [3], 11.3%; in experiment [4], -5.65%; in experiment [5], 15.5%; in experiment [6] it was 5.6%.
Consider `CP(=O)(c1ccccc1)c1ccccc1OCCCOCCCOc1ccccc1P(C)(=O)c1ccccc1` (stereo unspecified), for which the growth inhibition in experiment [1] was -4.8%; in experiment [2], 3.4%; in experiment [3], 0.45%; in experiment [4], 8.1%; in experiment [5] it was -3.55%; in experiment [6], -10.6%.
Turning to `O=c1sc2ncccc2n1-c1ccc([N+](=O)[O-])cn1`, the growth inhibition in experiment [1] is -3.4%; in experiment [2], 10.4%; in experiment [3], 3.15%; in experiment [4], -18.4%; in experiment [5], 11.9%; in experiment [6], -6.55%.
In the case of `O=C(Nc1ccc(N=C=S)cc1Cl)c1cc(Br)cc(Br)c1O`, the growth inhibition was 94.3% (active) in experiment [1]; 96.7% (active) in experiment [2]; 95.6% (active) in experiment [3]; 97.1% (active) in experiment [4]; 96.8% (active) in experiment [5]; 94.7% (active) in experiment [6].
Turning to `CNCCC(C(=O)O)c1ccccc1` (stereo unspecified), the growth inhibition was -12.1% in experiment [1]; -7.25% in experiment [2]; 9.15% in experiment [3]; -28.2% in experiment [4]; -2.6% in experiment [5]; 9.1% in experiment [6].
With `CCCCCOC(=O)OC(C)CNC(=O)C(C)OC(=O)OCCCCC` (stereo unspecified), the growth inhibition in experiment [1] was -17.4%; in experiment [2], -33.5%; in experiment [3], -12.5%; in experiment [4], -61.4%; in experiment [5], -9.5%; in experiment [6], -29.4%.
For the compound `C=C1CCCCCCCCCCC12SCCCS2`, the growth inhibition was -42.1% in experiment [1]; 7.6% in experiment [2]; -25.7% in experiment [3]; -11.9% in experiment [4]; 20% in experiment [5]; -26.6% in experiment [6].
For the compound `CCC(C)NC(=O)C(C)C` (stereo unspecified), the growth inhibition was 2.7% in experiment [1]; -3.6% in experiment [2]; -2.9% in experiment [3]; -32.8% in experiment [4]; -3.3% in experiment [5]; 16.4% in experiment [6].
`FC1(F)SC2c3ccccc3CC2C1(F)F` (stereo unspecified): the growth inhibition was 20.4% in experiment [1]; 6.15% in experiment [2]; 7.75% in experiment [3]; -47.2% in experiment [4]; 8.35% in experiment [5]; 9.95% in experiment [6].
In the case of `CCOc1cn(C2OC(CO)C(O)C2O)c(=O)[nH]c1=O` (stereo unspecified), the growth inhibition is -33.9% in experiment [1]; -28.4% in experiment [2]; -16.2% in experiment [3]; 3.55% in experiment [4]; -25.2% in experiment [5]; 3.5% in experiment [6].
`OCC(CO)(CO)COCC(CO)(CO)CO`: the growth inhibition is 8.5% in experiment [1]; -25.1% in experiment [2]; 6.75% in experiment [3]; 10% in experiment [4]; -12.3% in experiment [5]; 13.1% in experiment [6].
With `O=[N+]([O-])c1cccc(CC(=S)N2CCOCC2)c1`, the growth inhibition in experiment [1] was 14.4%; in experiment [2], -3.8%; in experiment [3], -8.9%; in experiment [4] it was -39.8%; in experiment [5] it was -2.3%; in experiment [6], 6.6%.
`O=C(OCc1ccccc1CN1CCCC1)c1cccc(Cl)c1`: the growth inhibition was 2.8% in experiment [1]; -3.75% in experiment [2]; -8.1% in experiment [3]; -7.2% in experiment [4]; 8.35% in experiment [5]; 2.65% in experiment [6].
Take `CCN(CC)CC(C(=O)Nc1c(C)cccc1C)/C(C)=N\NC(=O)C[N+](C)(C)C` (stereo unspecified): the growth inhibition in experiment [1] was 19.4%; in experiment [2] it was 4.85%; in experiment [3], -26.6%; in experiment [4] it was -21.8%; in experiment [5], -0.7%; in experiment [6], -1.9%.
In the case of `O=CC1N=C1c1ccccc1` (stereo unspecified), the growth inhibition in experiment [1] is 9.4%; in experiment [2], -0.05%; in experiment [3], 0.65%; in experiment [4] it was 18.3%; in experiment [5] it was 25.9%; in experiment [6], 16.1%.
As to `c1cnc2cccnc2c1`, the growth inhibition in experiment [1] is -16.1%; in experiment [2] it was -30.4%; in experiment [3], -14.7%; in experiment [4] it was -6.15%; in experiment [5], -8.6%; in experiment [6], -9.9%.
In the case of `O=C(NCCCl)Nc1[nH]c(=O)ncc1Br`, the growth inhibition in experiment [1] is -13.2%; in experiment [2], -12.7%; in experiment [3], -10.8%; in experiment [4], -44.4%; in experiment [5], -6.85%; in experiment [6], -12.3%.
In the case of `C=CCOc1cc2c(cc1Cc1ccc3c(c1)OCO3)OCO2`, the growth inhibition was -6.85% in experiment [1]; -7.75% in experiment [2]; -7.9% in experiment [3]; 9.25% in experiment [4]; 7.5% in experiment [5]; -3.05% in experiment [6].
Take `CCCCCCCCCCCCCCCCCCN=C(N)N`: the growth inhibition is -1.55% in experiment [1]; -10.8% in experiment [2]; 12.8% in experiment [3]; 22.4% in experiment [4]; -2.25% in experiment [5]; 10.8% in experiment [6].
`Brc1cccc(CCOCc2ccccc2)c1`: the growth inhibition was 8.45% in experiment [1]; -11.6% in experiment [2]; -4.3% in experiment [3]; 2.05% in experiment [4]; 0.5% in experiment [5]; -3.9% in experiment [6].
Regarding `CC(C)(Oc1ccc2c(=O)cc(-c3ccc(Cl)cc3)oc2c1)C(=O)Nc1c(Cl)cccc1Cl`, the growth inhibition in experiment [1] was 16.4%; in experiment [2], -20.1%; in experiment [3], 6.45%; in experiment [4] it was -14.9%; in experiment [5] it was 2.75%; in experiment [6], 16.8%.
As for `CC(=O)Nc1ccc(F)c(F)c1`, the growth inhibition in experiment [1] is 17.8%; in experiment [2] it was -16.7%; in experiment [3] it was 3.2%; in experiment [4], -3.95%; in experiment [5], -3.35%; in experiment [6] it was 30.8%.
For `COc1ccc(/C=C(/NC(=O)c2ccccc2)C(=O)O)c(OC)c1C`, the growth inhibition in experiment [1] is 2.4%; in experiment [2] it was 0.45%; in experiment [3], 1.3%; in experiment [4], -66%; in experiment [5], -17.2%; in experiment [6], -7.65%.
On to `O=c1onc2n1-c1cc(Cl)ccc1C(=S)N1CSCC21` (stereo unspecified), for which the growth inhibition is 1% in experiment [1]; 8.15% in experiment [2]; 13.5% in experiment [3]; 5.4% in experiment [4]; 2.5% in experiment [5]; 11.6% in experiment [6].
As to `CCCCN(CCCC)CC(O)c1cc(-c2cccc(I)c2)nc2c(Cl)cc(Cl)cc12` (stereo unspecified), the growth inhibition in experiment [1] is 38.6%; in experiment [2] it was 4.4%; in experiment [3] it was -4.75%; in experiment [4], -11.1%; in experiment [5], -6.15%; in experiment [6] it was 29.3%.
